Compound activity (PubChem BioAssay)
L3MBTL1 inh: L3MBTL1 (human) inhibition | Q9Y468 | Potency, µM (titrated, usually from 57.1 µM), without a hit: top-dose activity, negative = inhibition, most hits filed as inhibitors | 230,000 tested, 0.66% active | AlphaScreen L3MBTL1–H3K9me1 peptide binding | AID 485360; further: on the % scale 0 is the no-effect control and ±100 the full control effect; nearly all actives have a fitted effect of over 60% in size
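L3MBTL1 50 nM + b-AHA-H3(1-15)K9me1 75 nM, 30 min RT; compound added, 30 min RT; streptavidin donor/Ni-chelate acceptor beads 10 ug/mL each final, 30 min RT dark; AlphaScreen read.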
HP1b chromo inh: blocks HP1-beta chromodomain binding to methylated histone tails; P83916; AlphaScreen HP1-beta / biotin-H3K9me3 peptide binding; Potency, µM (highest dose often 114 µM), inactives show at the top dose activity change, negative = inhibition, actives largely listed as inhibitors; 390,000 tested, 0.56% active; AID 540317; further: nearly all actives have a fitted effect of over 70% in size
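AlphaScreen: HP1-beta (50 nM) preformed 30 min with biotin-H3(1-18)K9me3 peptide (50 nM) in PBS pH 7.4, 0.01% Tween-20. Compound added for 30 min at RT, then streptavidin donor/nickel chelate acceptor beads (10 ug/mL) for 30 min.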
GLS inhibitor: inhibitors of human glutaminase (GLS); AID 624170; GLS enzymatic activity, qHTS titration; 410,000 tested, 0.21% active; Potency, µM (highest dose often 45.5 µM), for the others: top-dose activity change, negative = inhibition, most hits filed as inhibitors; further: on the % scale 0 is the no-effect control and ±100 the full control effect
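Human kidney-isoform GLS in 45 mM KH2PO4 pH 8.2, 0.02% Tween-20, with compound, started with 1mM L-Glutamine (added stock). Glutamate oxidase/HRP/Amplex red coupled fluorescence read at start and after 30 min at RT.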
G9a inh: blocks human histone lysine methyltransferase G9a. Q96KQ7. AID 504332. 350,000 tested, 8.8% active. G9a H3K9 monomethylation, AlphaScreen, 2 h. Potency, µM (doses to about 102 µM), without a hit: at the top dose activity, negative = inhibition, actives largely listed as inhibitors; further: on the % scale 0 is the no-effect control and ±100 the full control effect; nearly all actives have a fitted effect of over 75% in size
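Enzyme 20 nM + cpd, 15 min RT; add b-H3K9 pep 500 nM / SAM 20 uM; 2 h RT; anti-H3K9me1 Ab 0.5 ug/mL + SA donor / anti-rabbit acceptor beads 20 ug/mL each, 10 min; AlphaScreen read.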
BAZ2B inh: inhibitors of human BAZ2B bromodomain; AlphaScreen BAZ2B-H3K14Ac peptide displacement; Potency, µM (doses to about 114 µM), inactives show top-dose activity change, negative = inhibition, most hits filed as inhibitors; Q9UIF8; 360,000 tested, 4.4% active; AID 504333; further: on the % scale 0 is the no-effect control and ±100 the full control effect; nearly all actives have a fitted effect of over 60% in size
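Complex of BAZ2B and biotin-H3K14Ac (50 nM apiece) forms over 30 min at RT, then faces library compounds up to 110 uM for another 30 min; AlphaScreen beads added, 20 min dark incubation, luminescence read.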
JMJD2A Tudor inh: JMJD2A Tudor domain (human) inhibition. O75164. AlphaScreen JMJD2A-Tudor / H3K4me3 peptide binding. Potency, µM (titrated, usually from 114 µM), for inactives: top-dose activity change, negative = inhibition, actives largely listed as inhibitors. 390,000 tested, 4.4% active; further: on the % scale 0 is the no-effect control and ±100 the full control effect; nearly all actives have a fitted effect of over 50% in size
* marks the source's active call; other numbers are inactive results; ? = inconclusive; . = no result shown; [ ] = another dose, or the depositor's remark. Hits are enriched below; roughly 10% of the tested compounds scored in any of these assays. The call rests on the fitted dose curve; in most records, active means well fitted curve in the direction sought with a large enough effect; inconclusive means small, poorly fitted or top-dose-only effect, or another doubt; inactive means no such curve, though single readings can be large; an effect the other way counts as inactive or inconclusive. Potency means the concentration at half of the fitted maximal effect.

SMILES	L3MBTL1 inh	HP1b chromo inh	GLS inhibitor	G9a inh	BAZ2B inh	JMJD2A Tudor inh
CCOc1ccc(NC(=O)CSc2ccc(-c3sc(-c4ccccc4)nc3C)nn2)cc1	.	59%	3%	-5%[59 µM]	-5%	6%
CC(=NNC(=S)N1CCN(c2ccccn2)CC1)c1nccs1	.	?	17%	.	.	13µM*
CCOc1ccc2cc(C3CC(c4ccco4)=NN3S(C)(=O)=O)c(=O)[nH]c2c1 (stereo not given)	.	?	-15%	.	-32%	50µM*
Cc1nn(-c2ccccc2)c(OC(=O)c2ccccc2F)c1S(=O)(=O)c1ccccc1	.	-2%	-7%	?	?	-33%
COc1ccc(S(=O)(=O)NC(Cc2cnc[nH]2)C(=O)O)cc1 (stereo not given)	7%	5%	0%	?	-2%	13µM*
CC(NC(=O)c1cccc(NC(=O)c2nsc3ccccc23)c1)c1ccccc1 (stereo not given)	.	17%[57 µM]	11%	-3%[59 µM]	2%	-9%
Cn1cc(C(=O)NCc2ccccc2)c(=O)c2cc(S(=O)(=O)N3CCOCC3)ccc21	.	18%	1%	2%[59 µM]	.	?
CCCOC(=O)c1ccc(Nc2nc3ccccc3nc2-n2nc(C)cc2C)cc1	.	78%	-6%	15%[59 µM]	16%	28%
O=C(NC(=S)Nc1ccc2c(c1)OCCO2)c1cccc2ccccc12	-16%	6%	7%	40µM*	?	?
COc1ccccc1NC(=O)CSc1ccc(-c2ccccn2)nn1	.	23%	0%	3%	3.2µM*	3.5µM*
CCc1ccc2oc(-c3cc(N)ccc3Cl)nc2c1	.	7%	3%	-20%[12.7 µM]	?	-5%
CCN(C(=O)CCS(=O)(=O)c1ccc2c(c1)CCN2C(C)=O)c1cccc(C(F)(F)F)c1	.	7%	7%	-8%[59 µM]	.	-15%
CSCC[C@H](NC(=O)[C@@H]1Cc2ccccc2CN1)C(=O)NC1CCCCC1	.	30%	0%	25µM*	-32%	-8%
CCOc1ccc(CC(=O)Nc2c3c(nn2C(C)(C)C)CS(=O)(=O)C3)cc1	.	19%	3%	79µM*	-14%	-3%
Oc1ccc2ccccc2c1CNc1ccc(Br)cn1	13%	71%	0%	.	-2%	0%
COc1cc(/C=N/n2c(-c3ccccc3)n[nH]c2=S)cc(OC)c1O	-7%	-13%	4.5µM*	0.71µM*	-12%	3.2µM*
O=[N+]([O-])/C(C(=C(Cl)Cl)N1CCOCC1)=C1\NCCO1	-3%	49%	3%	.	?	-1%
CC(=O)c1ccc(NC(=O)Cc2cccs2)cc1	-26%	-16%	1%	?	50µM*	?
O=C(CN1CCN(CC(=O)Nc2ccccc2C(F)(F)F)CC1)Nc1ccccc1F	-6%	67%	-2%	32µM*	-2%	-9%
CCc1nnc(NC(=O)CSc2nccn2-c2cc(C)cc(C)c2)s1	.	10%	2%	-21%	-34%	-23%
COc1ccc(N2CCN(C(CNC(=O)c3c(F)cccc3F)c3ccc4c(c3)OCO4)CC2)cc1 (stereo not given)	.	-11%[57 µM]	59%	10µM*	?	50µM*
COC(=O)CN1C(=O)C(C)(C)c2cc(S(=O)(=O)Nc3ccc(Br)cc3F)ccc21	.	15%[57 µM]	-8%	-1%[59 µM]	-11%	-20%
Cc1cc(/C=N/NC(N)=S)c(C)n1-c1ccc(Cl)c(Cl)c1	?	3%	-7%	?	-7%	?
NC1=NC(S)C2N=CN=C2N1 (stereo not given)	.	.	-16%	25µM*	.	.
Cc1ccc(C(=O)N/C(=C\c2cn(C)c3ccccc23)C(=O)NCCCN2CCOCC2)cc1	.	16%	11%	-12%[0.0925 µM]	-7%	-12%
SMILES	L3MBTL1 inh	HP1b chromo inh	GLS inhibitor	G9a inh	BAZ2B inh	JMJD2A Tudor inh
Cc1ccc(OCCN2C(=O)c3ccccc3C2=O)c([N+](=O)[O-])c1	-1%	29%	-1%	-9%[59 µM]	-18%	-16%
O=C(CN1CCSCC1)N/N=C/c1cccc(Cl)c1	2%	60%	-9%	3.2µM*	50µM*	?
C=CCn1c(Sc2ncc([N+](=O)[O-])s2)n[nH]c1=O	2%	-9%	-2%	11µM*	-18%	-24%
COc1cc(CN2CCN(Cc3ccc(C(F)(F)F)cc3)CC2)cc(OC)c1OC	-5%[2.29 µM]	?	0%	-2%[0.501 µM]	18µM*	20µM*
O=C1COc2ccc(C(=O)COC(=O)c3ccc([N+](=O)[O-])cc3Cl)cc2N1	-8%	-2%	0%	40µM*	-34%	-25%
CCC(C)NCCCOc1cc(Cl)ccc1Cl (stereo not given)	.	?	-7%	7.9µM*	50µM*	2.5µM*
O=c1cc(-c2ccc(F)cc2)nc(SCc2nc(-c3ccccc3Cl)no2)[nH]1	.	45%[57 µM]	6%	0%[59 µM]	33%	-16%
COc1ccc(NC(=O)C(C)n2nc(-c3ccc(C)c(C)c3)ccc2=O)cc1OC (stereo not given)	.	40%	-6%	-18%[59 µM]	-35%	-13%
OC(CNCC(c1ccc(Cl)cc1Cl)c1c[nH]c2ccccc12)c1ccccc1 (stereo not given)	-8%	?	-4%	50µM*	?	35µM*
CCOC(=O)c1ccc2c(c1)N(Cc1cccc(C(F)(F)F)c1)C(=O)c1ccccc1S2(=O)=O	.	49%	-7%	3%[59 µM]	0%	?
Oc1c(C(c2ccc(Cl)cc2Cl)N2CCCC2)sc2nc(-c3ccco3)nn12 (stereo not given)	.	20%	6%	10%[59 µM]	-8%	-7%
O=C(CSc1nc(-c2ccccc2)nc2ccc(F)cc12)Nc1cccc(C(=O)O)c1	.	23%	-3%	71µM*	79µM*	?
